Measurements taken from PubChem BioAssay AID1159580 (chemical genetic matrix, 2015).
Values joined by “and” are separate entries in the source; they are usually repeats but may differ in a detail not shown here. Identical values can stand only once. Out of some 5,500 compounds screened, about 2,000 (36%) were called active. About 18% were inconclusive and are not listed. Rule as the data show it: active = normalized growth mostly below about 0.91 (no sharp cut-off); inconclusive = no clear call, values can overlap the other calls; inactive = mostly above about 0.92. The list shows a part of the results.

Assay: chemical genetic growth profiling, strain panel (AID 1159580);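 also: tested at 20 µM; growth read once vehicle control cultures reached saturation at 30 °C; 1 = growth at the plate median or of vehicle wells; lower values mean less growth of the strain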
Details: S. cerevisiae deletion strains, growth OD

Measured: normalized growth

CC(=O)C1CCC2C3CCC4C[C@H](O)CCC4(C)C3C[C@H](O)C12C (some centres not stated)
inactive: locus YAL013W, strain DEP1, stronger effect = lower value 1.03 | locus YAL021C, strain ccr4, stronger effect = lower value 0.96 | locus YAL026C, strain drs2, stronger effect = lower value 0.984 | locus YAL030W, strain snc1, stronger effect = lower value 0.971 | locus YBL061C, strain skt5, stronger effect = lower value 0.989 | locus YBR009C, strain hhf1, stronger effect = lower value 0.963 | locus YBR021W, strain FUR4, stronger effect = lower value 1.02 | locus YBR023C, strain chs3, stronger effect = lower value 0.989 | locus YBR171W, strain sec66, stronger effect = lower value 0.961 | locus YBR229C, strain ROT2, stronger effect = lower value 1.03 | locus YBR231C, strain swc5, stronger effect = lower value 0.993 | locus YBR279W, strain paf1, stronger effect = lower value 0.98 | locus YCL011C, strain gbp2, stronger effect = lower value 0.957 | locus YCL016C, strain dcc1, stronger effect = lower value 0.97 | locus YCL029C, strain bik1, stronger effect = lower value 1 | locus YCL069W, strain vba3, stronger effect = lower value 0.968 | locus YCR088W, strain abp1, stronger effect = lower value 0.972 | locus YDL005C, strain med2, stronger effect = lower value 0.971 | locus YDL035C, strain GPR1, stronger effect = lower value 1.09 | locus YDL040C, strain nat1, stronger effect = lower value 0.982 | locus YDL074C, strain BRE1, stronger effect = lower value 1.16 | locus YDL101C, strain DUN1, stronger effect = lower value 1.02 | locus YDL134C, strain PPH21, stronger effect = lower value 1.05 | locus YDL185W, strain tfp1, stronger effect = lower value 0.999 | locus YDL192W, strain arf1, stronger effect = lower value 1.02 | locus YDR001C, strain nth1, stronger effect = lower value 0.956 | locus YDR069C, strain doa4, stronger effect = lower value 0.945 | locus YDR101C, strain arx1, stronger effect = lower value 1.01 | locus YDR137W, strain rgp1, stronger effect = lower value 0.966 | locus YDR150W, strain NUM1, stronger effect = lower value 1.04 | locus YDR159W, strain sac3, stronger effect = lower value 0.982 | locus YDR162C, strain NBP2, stronger effect = lower value 1.04 | locus YDR195W, strain ref2 0.956 | locus YDR297W, strain sur2, stronger effect = lower value 0.976 | locus YDR318W, strain mcm21, stronger effect = lower value 1.02 | locus YDR334W, strain swr1, stronger effect = lower value 0.962 | locus YDR335W, strain msn5, stronger effect = lower value 0.982 | locus YDR388W, stronger effect = lower value 1.01 | locus YDR392W, strain spt3, stronger effect = lower value 0.978 | locus YDR502C, strain sam2, stronger effect = lower value 1.01 | locus YEL003W, strain gim4, stronger effect = lower value 0.979 | locus YEL037C, strain rad23, stronger effect = lower value 0.972 | locus YEL061C, strain CIN8 (second series), stronger effect = lower value 0.973 | locus YEL061C, strain CIN8, stronger effect = lower value 1.03 | locus YER015W, strain faa2, stronger effect = lower value 0.968 | locus YER016W, strain bim1, stronger effect = lower value 0.971 | locus YER110C, stronger effect = lower value 0.987 | locus YER111C, strain swi4, stronger effect = lower value 0.978 | locus YER155C, strain BEM2 (second series), stronger effect = lower value 0.979 | locus YER155C, strain BEM2, stronger effect = lower value 1.02 | locus YER167W, strain BCK2, stronger effect = lower value 1.02 | locus YFR010W, strain ubp6, stronger effect = lower value 0.975 | locus YGL078C, strain dbp3, stronger effect = lower value 0.995 | locus YGL086W, strain mad1, stronger effect = lower value 1.01 | locus YGL167C, strain pmr1, stronger effect = lower value 0.96 | locus YGL173C, strain kem1, stronger effect = lower value 0.965 | locus YGL227W, strain vid30, stronger effect = lower value 0.972 | locus YGL240W, strain doc1, stronger effect = lower value 0.984 | locus YGL248W, strain PDE1, stronger effect = lower value 1.08 | locus YGL253W, strain hxk2, stronger effect = lower value 0.963 | locus YGR078C, strain PAC10, stronger effect = lower value 1.07 | locus YGR135W, strain pre9, stronger effect = lower value 0.998 | locus YGR252W, strain gcn5, stronger effect = lower value 1.06 | locus YHR013C, strain ard1, stronger effect = lower value 0.942 | locus YHR027C, strain rpn1, stronger effect = lower value 0.971 | locus YHR030C, strain SLT2, stronger effect = lower value 1.01 | locus YHR079C, strain IRE1 (second series), stronger effect = lower value 1.01 | locus YHR079C, strain IRE1, stronger effect = lower value 1.02 | locus YHR094C, strain hxt1, stronger effect = lower value 1 | locus YHR129C, strain ARP1, stronger effect = lower value 1.04 | locus YHR142W, strain chs7, stronger effect = lower value 0.953 | locus YHR200W, strain rpn10, stronger effect = lower value 1.01 | locus YIL066C, strain RNR3, stronger effect = lower value 1.04 | locus YIL073C, strain SPO22, stronger effect = lower value 1.12 | locus YIL125W, strain kgd1, stronger effect = lower value 1.01 | locus YIR030C, strain dcg1, stronger effect = lower value 1.01 | locus YJL092W, strain hpr5, stronger effect = lower value 0.964 | locus YJL095W, strain BCK1 (second series), stronger effect = lower value 0.961 | locus YJL095W, strain BCK1, stronger effect = lower value 1.07 and 1.01 | locus YJL115W, strain asf1, stronger effect = lower value 0.963 | locus YJL129C, strain trk1, stronger effect = lower value 0.968 | locus YJL134W, strain LCB3, stronger effect = lower value 1.01 | locus YJL154C, strain vps35, stronger effect = lower value 0.968 | locus YJL164C, strain tpk1, stronger effect = lower value 0.96 | locus YJL166W, strain qcr8, stronger effect = lower value 0.975 | locus YJL168C, strain set2, stronger effect = lower value 0.987 | locus YJL187C, strain SWE1 (second series), stronger effect = lower value 1.04
